Source: PubChem BioAssay AID1159580 (chemical genetic matrix, 2015)
Hit rate of the full screen: of about 5,500 compounds, about 2,000 (36%) were called active. Another 18% or so got no clear call; they are omitted. Rule as the data show it: active = normalized growth mostly below about 0.91 (no sharp cut-off); inconclusive = no clear call, values can overlap the other calls; inactive = mostly above about 0.92. The list shows a part of the results.

Test: chemical genetic growth profiling, strain panel (AID 1159580);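 also: tested at 20 µM; growth read once vehicle control cultures reached saturation at 30 °C; 1 = growth at the plate median or of vehicle wells; lower values mean less growth of the strain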
Settings: S. cerevisiae deletion strains, growth OD

Measured: normalized growth

COc1ccc(-c2oc3ccccc3c(=O)c2O)cc1OC
active: locus YAL021C, strain ccr4, stronger effect = lower value 0.164 | locus YAL026C, strain drs2, stronger effect = lower value 0.512 | locus YAL030W, strain snc1, stronger effect = lower value 0.739 | locus YBL061C, strain skt5, stronger effect = lower value 0.631 | locus YBR009C, strain hhf1, stronger effect = lower value 0.639 | locus YBR023C, strain chs3, stronger effect = lower value 0.587 | locus YBR171W, strain sec66, stronger effect = lower value 0.848 | locus YBR231C, strain swc5, stronger effect = lower value 0.509 | locus YBR279W, strain paf1, stronger effect = lower value 0.697 | locus YCL011C, strain gbp2, stronger effect = lower value 0.617 | locus YCL016C, strain dcc1, stronger effect = lower value 0.782 | locus YCL061C, strain MRC1, stronger effect = lower value 0.753 | locus YCL069W, strain vba3, stronger effect = lower value 0.762 | locus YCR088W, strain abp1, stronger effect = lower value 0.865 | locus YDL040C, strain nat1, stronger effect = lower value 0.902 | locus YDR001C, strain nth1, stronger effect = lower value 0.914 | locus YDR069C, strain doa4, stronger effect = lower value 0.175 | locus YDR137W, strain rgp1, stronger effect = lower value 0.505 | locus YDR159W, strain sac3, stronger effect = lower value 0.748 | locus YDR195W, strain ref2 0.809 | locus YDR297W, strain sur2, stronger effect = lower value 0.557 | locus YDR334W, strain swr1, stronger effect = lower value 0.524 | locus YDR335W, strain msn5, stronger effect = lower value 0.683 | locus YDR392W, strain spt3, stronger effect = lower value 0.553 | locus YEL003W, strain gim4, stronger effect = lower value 0.6 | locus YEL037C, strain rad23, stronger effect = lower value 0.692 | locus YEL061C, strain CIN8 (second series), stronger effect = lower value 0.882 | locus YER015W, strain faa2, stronger effect = lower value 0.4 | locus YER016W, strain bim1, stronger effect = lower value 0.826 | locus YER111C, strain swi4, stronger effect = lower value 0.696 | locus YER155C, strain BEM2 (second series), stronger effect = lower value 0.687 | locus YFR010W, strain ubp6, stronger effect = lower value 0.633 | locus YGL167C, strain pmr1, stronger effect = lower value 0.742 | locus YGL173C, strain kem1, stronger effect = lower value 0.37 | locus YGL240W, strain doc1, stronger effect = lower value 0.772 | locus YGL253W, strain hxk2, stronger effect = lower value 0.544 | locus YHR013C, strain ard1, stronger effect = lower value 0.466 | locus YHR027C, strain rpn1, stronger effect = lower value 0.315 | locus YHR142W, strain chs7, stronger effect = lower value 0.533 | locus YJL092W, strain hpr5, stronger effect = lower value 0.812 | locus YJL095W, strain BCK1 (second series), stronger effect = lower value 0.548 | locus YJL115W, strain asf1, stronger effect = lower value 0.901 | locus YJL129C, strain trk1, stronger effect = lower value 0.721 | locus YJL154C, strain vps35, stronger effect = lower value 0.809 | locus YJL164C, strain tpk1, stronger effect = lower value 0.497 | locus YJL166W, strain qcr8, stronger effect = lower value 0.527 | locus YJL187C, strain SWE1, stronger effect = lower value 0.635 | locus YKL160W, strain elf1, stronger effect = lower value 0.766 | locus YKR026C, strain gcn3, stronger effect = lower value 0.915 | locus YKR091W, strain srl3, stronger effect = lower value 0.875 | locus YLL001W, strain dnm1, stronger effect = lower value 0.692 | locus YLL026W, stronger effect = lower value 0.798 | locus YLL041C, strain sdh2, stronger effect = lower value 0.85 | locus YLR027C, strain aat2, stronger effect = lower value 0.673 | locus YLR221C, strain rsa3, stronger effect = lower value 0.644 | locus YLR258W, strain gsy2, stronger effect = lower value 0.733 | locus YLR262C, strain YPT6 (second series), stronger effect = lower value 0.371 | locus YLR320W, strain mms22, stronger effect = lower value 0.537 | locus YLR342W, strain FKS1, stronger effect = lower value 0.61 | locus YLR357W, strain rsc2, stronger effect = lower value 0.626 | locus YLR370C, strain arc18, stronger effect = lower value 0.785 | locus YLR384C, strain iki3, stronger effect = lower value 0.76 | locus YML120C, strain ndi1, stronger effect = lower value 0.72 | locus YMR058W, strain fet3, stronger effect = lower value 0.113 | locus YMR129W, stronger effect = lower value 0.825 | locus YMR205C, strain PFK2, stronger effect = lower value 0.369 | locus YMR231W, strain pep5, stronger effect = lower value 0.555 | locus YNL071W, strain lat1, stronger effect = lower value 0.715 | locus YNL209W, strain ssb2, stronger effect = lower value 0.222 | locus YNL248C, strain rpa49, stronger effect = lower value 0.783 | locus YNL322C, strain KRE1 (second series), stronger effect = lower value 0.776 | locus YNR049C, strain mso1, stronger effect = lower value 0.889 | locus YOR001W, strain rrp6, stronger effect = lower value 0.678 | locus YOR070C, strain gyp1, stronger effect = lower value 0.772 | locus YOR080W, strain dia2, stronger effect = lower value 0.445 | locus YOR083W, strain WHI5, stronger effect = lower value 0.617 | locus YOR106W, strain vam3, stronger effect = lower value 0.203 | locus YOR265W, strain rbl2, stronger effect = lower value 0.655 | locus YOR270C, strain vph1, stronger effect = lower value 0.32 | locus YOR290C, strain snf2, stronger effect = lower value 0.607 | locus YPL051W, strain arl3, stronger effect = lower value 0.371 | locus YPL078C, strain atp4, stronger effect = lower value 0.74 | locus YPL106C, strain sse1, stronger effect = lower value 0.572 | locus YPL240C, strain hsp82, stronger effect = lower value 0.771
inactive: locus YDL005C, strain med2, stronger effect = lower value 0.915 | locus YGL227W, strain vid30, stronger effect = lower value 0.949 | locus YHR030C, strain SLT2, stronger effect = lower value 1.01 | locus YHR079C, strain IRE1, stronger effect = lower value 0.983 | locus YJL095W, strain BCK1, stronger effect = lower value 0.962 | locus YJR066W, strain TOR1, stronger effect = lower value 0.948 | locus YLR113W, strain HOG1, stronger effect = lower value 0.957 | locus YMR125W, strain sto1, stronger effect = lower value 0.932 | locus YNL183C, strain NPR1, stronger effect = lower value 0.907 | locus YOR231W, strain MKK1, stronger effect = lower value 0.996 | locus YPL256C, strain CLN2, stronger effect = lower value 0.994
